This is one part of a sample in which hits are shown more often than they occur.
DUX4 txn inh: DUX4-mediated transcription inhibition. 37,000 tested, 0.8% active. 293T-iDUX4 ZSCAN4-Gaussia luciferase reporter, 24 h; stronger effect = lower value. activity change, negative = inhibition, % (concentration not given with the values);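 active means mean inhibition of at least 10% in the main channel, exceeding the control channel by a set limit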
Of the large screens only hits and unclear results are named; the others gave an inactive call; ! = a repeat was not active.

C[C@@H]1CN([C@H](C)CO)C(=O)c2ccccc2-c2ccccc2CO[C@@H]1CN(C)Cc1cccc(F)c1	none
O=S(=O)(c1ccc(F)cc1)N1CCCCN2[C@@H](CO)[C@H](c3ccc(C#CC4CC4)cc3)[C@@H]2C1	DUX4 txn inh -26
O=C1N[C@H](c2ccccc2)COCc2cn(nn2)CC[C@H]1Cc1ccc(Cl)cc1	none
CN1c2ccc(-c3cccc(F)c3)cc2[C@H]2[C@H](CCN2C(=O)c2ccncc2)[C@@H]1CO	none
COc1cccc(C#Cc2ccc3c(c2)[C@@H]2[C@@H](CCN2C(=O)c2ccccc2F)[C@@H](CO)N3)c1	none
CO[C@H]1CN(C)C(=O)c2ccc(NS(C)(=O)=O)cc2OC[C@H](C)N(Cc2ccccc2)C[C@@H]1C	none
O=C(c1cccnc1)N1CC[C@H]2[C@H](CO)Nc3ccc(C#Cc4cccnc4)cc3[C@H]21	none
O=C1NCCOCc2cn(nn2)CC[C@H]1Cc1ccc(F)cc1	none
CS(=O)(=O)N1C[C@@H]2N[C@H](C1)[C@@H]2c1ccc(-c2ccccc2)cc1	DUX4 txn inh -51
COc1ccc2c3c([nH]c2c1)[C@@H](CO)N(C)CC31CN(C(=O)c2cccnc2)C1	none
CCCC(=O)N1CCC2(CC1)CN(C(=O)CN1CCOCC1)[C@@H](CO)c1c2c2ccc(OC)cc2n1C	none
O=S(=O)(c1ccccc1)N1CC2(C1)[C@H](c1ccccc1)[C@H](CO)N2CC1CC1	none
O=S(=O)(c1cccs1)N1CCCCN2[C@@H](CO)[C@H](c3ccc(Br)cc3)[C@@H]2C1	DUX4 txn inh -14
COc1ccc(C#Cc2ccc([C@@H]3[C@@H](CO)N4CCCCN(S(=O)(=O)c5ccccc5)C[C@H]34)cc2)cc1	none
O=C(c1cccc(F)c1)N1CC[C@@H]2[C@H](CO)Nc3ccc(C#CC4CC4)cc3[C@@H]21	none
COc1ccccc1CN1[C@@H]2CNC[C@H]1C2c1ccc(-c2ccc(C#N)cc2)cc1 (stereo partly specified)	none
COCC#Cc1ccc([C@@H]2[C@H](CO)N3CCCCN(S(=O)(=O)c4ccc(OC)cc4)C[C@@H]23)cc1	none
CS(=O)(=O)Nc1ccc2c(c1)[C@@H]1C[C@@H](CC(=O)O)O[C@H](CO)[C@@H]1O2	none
O=C(c1cccnc1)N1CC[C@@H]2[C@H]1c1cc(C#Cc3cccnc3)ccc1N[C@@H]2CO	DUX4 txn inh -18
O=S(=O)(c1cccc(F)c1)N1[C@@H]2CNC[C@H]1C2c1ccc(-c2cccnc2)cc1 (stereo partly specified)	none
CCCC#Cc1ccc([C@@H]2[C@H](CO)N3CCCCN(S(=O)(=O)Cc4ccccc4)C[C@@H]23)cc1	none
COc1ccccc1C#Cc1ccc2c(c1)[C@H]1[C@H](CCN1S(=O)(=O)c1cccc(C)c1)[C@@H](CO)N2	none
C[C@H]1CN([C@@H](C)CO)C(=O)c2cccc(NC(=O)c3cnccn3)c2O[C@@H]1CN(C)C(=O)NC1CCCCC1	none
CCCNC(=O)N1CC2(CCN(C(=O)COC)CC2)c2c(n(C)c3cc(OC)ccc23)[C@@H]1CO	none
O=S(=O)(c1ccccc1)N1[C@@H]2CNC[C@H]1C2c1ccc(-c2cccnc2)cc1 (stereo partly specified)	DUX4 txn inh -11!
COCC#Cc1ccc([C@@H]2[C@H]3CN(S(=O)(=O)c4ccc(OC)cc4)CCCCN3[C@H]2CO)cc1	none
COc1ccc2c3c(n(C)c2c1)[C@@H](CO)N(Cc1ccccc1Cl)CC31CCN(C(C)=O)CC1	none
O=S(=O)(c1ccccc1F)N1C[C@@H]2N[C@H](C1)C2c1ccc(-c2cncnc2)cc1 (stereo partly specified)	DUX4 txn inh -14
O=C(C[C@@H]1CC[C@H]2[C@@H](COC[C@H](O)CN2Cc2nccs2)O1)NCc1ccc(F)cc1	none
CO[C@@H]1CN(C)C(=O)c2ccc(NC(C)=O)cc2OC[C@@H](C)N(Cc2cccnc2)C[C@@H]1C	none
COc1ccc2c3c([nH]c2c1)[C@@H](CO)N(Cc1nccs1)CC31CN(C(=O)C2CCOCC2)C1	none
CC(C)(O)C#Cc1ccc([C@@H]2[C@@H](CO)N3CCCCN(C(=O)c4ccc(F)cc4)C[C@H]23)cc1	none
C[C@H]1COCn2nncc2CCCC(=O)N1	none
CC(=O)N1CC(=O)N2[C@H](CO)[C@@H](c3ccc(-c4ccc(C#N)cc4)cc3)[C@@H]2C1	none
O=C(C[C@H]1CC[C@@H]2[C@H](COC[C@@H](O)CN2CC2CCCCC2)O1)NCc1ccc(Cl)cc1	none
O=C(c1cccc(F)c1)N1CC[C@@H]2[C@H](CO)Nc3ccc(C#Cc4ccc(F)cc4)cc3[C@@H]21	DUX4 txn inh -42
C/C=C/c1ccc(C2[C@@H]3CN(S(=O)(=O)c4ccc(C)cc4)C[C@H]2N3)cc1 (stereo partly specified)	none
CCCC(=O)N1CCC2(CC1)CN(C(=O)Nc1ccc(F)cc1)[C@H](CO)c1c2c2ccc(OC)cc2n1C	none
C[C@@H]1CN([C@H](C)CO)C(=O)c2cc(NC(=O)Cn3cnnn3)ccc2O[C@H]1CN(C)C(=O)Nc1ccc2c(c1)OCO2	none
C[C@@H]1CC=CCCNC(=O)[C@H](C)N(C)C(=O)c2ccccc2O1 (mixture of isomers)	none
